Assay outcomes: PubChem, several laboratories
hgDAF-12 ag: agonists of H. glycines DAF-12 nuclear receptor; activation, % at 6.8 µM; AID 687014; 1.8% of 370,000 active; HEK293 GAL4-hgDAF12 UAS-luciferase reporter, agonist luminescence; normalized to butyrate control;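 active = activation above a cutoff set at the mean of all screened compounds plus 3 SD, cut at about 10% in these data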
ssDAF-12 act: activates DAF-12 receptor from parasite S. stercoralis | activation, % at 6.8 µM | AID 652126 | HEK293 ssDAF-12/GRIP1 lit1-tk-luc reporter, luminescence; % of 3 µM dafachronic acid response | 1% of 370,000 active;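 active = activation above the mean over all tested compounds plus 3 SD, cut at about 0.9% in these data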
hcDAF12 agonist: activates DAF-12 receptor from parasite H. contortus; HEK293 hcDAF-12 lit1-tk-luc reporter, luminescence; 0% DMSO, 100% Δ7-dafachronic acid; activation, % at 6.8 µM; 1.4% of 370,000 active;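 active = activation above the mean of all tested compounds plus 3 SD, cut at about 5.5% in these data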
DAX1 inh-1: inhibitors of human orphan nuclear receptor DAX1 (NR0B1) | P51843 | HEK293 Gal4-DAX1 luciferase reporter, luminescence | inhibition, % at 6.75 µM | 0.99% of 340,000 active | AID 504766;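 active = inhibition above the mean over all tested compounds plus 3 SD, cut at about 4.2% in these data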;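 also: inhibition shows as a rise in luminescence from relieved DAX1 repression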
Target sequence (P51843 207-470 limits assumed): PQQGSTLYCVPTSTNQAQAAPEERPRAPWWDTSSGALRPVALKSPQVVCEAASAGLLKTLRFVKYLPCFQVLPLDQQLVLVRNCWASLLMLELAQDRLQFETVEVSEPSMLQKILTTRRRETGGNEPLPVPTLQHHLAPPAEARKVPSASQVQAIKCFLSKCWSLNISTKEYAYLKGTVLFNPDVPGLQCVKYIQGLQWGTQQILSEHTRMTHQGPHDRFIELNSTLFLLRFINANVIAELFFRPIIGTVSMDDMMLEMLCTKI
DAX1 inh-2: inhibitors of DAX1 repression of SF-1 activated StAR promoter. 1.1% of 370,000 active. inhibition, % at 6.8 µM. HEK293T StAR-luciferase reporter, SF-1/DAX-1 repression relief. AID 652010;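 active = inhibition above the mean over all tested compounds plus 3 SD, cut at about 3.6% in these data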;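 also: higher inhibition means more luminescence from relief of DAX-1 repression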
PolyA inhibitor: blocks polyadenylation in yeast reporter cells | S. cerevisiae SKY197-pL101 polyadenylation reporter, beta-gal luminescence; efflux-impaired pdr1/pdr3 knockout yeast; score 100 = 6 SD above DMSO | activity score, % at 12 µM | 0.02% of 300,000 active;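 active = lowest replicate activity score at least 50, where 100 means six control SD above control mean; inconclusive = lowest score under 50 but half or more replicates reach 50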;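 also: yeast exposed to compound for 9 h at 30 °C; higher score means more reporter readthrough which indicates perturbed polyadenylation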
DAX1 conf: confirmation of human DAX1 (NR0B1) inhibitors | 87% of 2,400 active | shares compounds with DAX1 inh-2 | inhibition, % at 6.8 µM | HEK293T StAR-promoter luciferase reporter, SF-1/DAX-1 repression;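 active = inhibition above the average of every tested compound plus 3 SD, cut at about 3.8% in these data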;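 also: active compounds raise luminescence by relieving repression of the StAR reporter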
Target sequence (P51843 whole entry, looked up): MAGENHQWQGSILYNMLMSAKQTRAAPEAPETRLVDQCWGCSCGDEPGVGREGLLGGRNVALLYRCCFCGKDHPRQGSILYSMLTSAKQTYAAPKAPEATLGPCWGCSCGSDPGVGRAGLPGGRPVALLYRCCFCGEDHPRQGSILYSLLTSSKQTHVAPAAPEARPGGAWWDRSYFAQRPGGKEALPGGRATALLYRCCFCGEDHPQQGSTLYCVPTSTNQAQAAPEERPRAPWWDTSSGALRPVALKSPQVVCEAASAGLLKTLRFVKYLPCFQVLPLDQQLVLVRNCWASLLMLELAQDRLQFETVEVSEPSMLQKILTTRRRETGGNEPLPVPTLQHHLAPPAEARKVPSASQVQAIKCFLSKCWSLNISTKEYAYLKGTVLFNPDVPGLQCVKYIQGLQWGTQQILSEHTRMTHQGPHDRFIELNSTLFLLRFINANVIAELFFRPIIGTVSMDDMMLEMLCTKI
SF1 AF2mut Luc: counter-screen for DAX1 inhibitors: nonselective inhibitors with SF-1 AF2 mutant | shares compounds with DAX1 inh-2 | HEK293 StAR-luciferase, luminescence | inhibition, % at 6.8 µM | 78% of 2,400 active;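 active = inhibition above the mean of all tested compounds plus 3 SD, cut at about 3% in these data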
LXRb hcDAF ctr: activates human LXR-beta, counter-screen for hcDAF-12 agonists; shares compounds with hcDAF12 agonist; HEK293 Gal4-LXR tk-luc reporter, luminescence, 24 h; normalized: DMSO 0%, positive control 100%; activation, % at 6.8 µM; 3,400 tested, under 10 active;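 active = mean percent activation of the reporter above a cutoff set as the average over tested compounds plus their standard deviation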
hcDAF12 ag: confirmation of H. contortus DAF-12 agonists. shares compounds with hcDAF12 agonist. HEK293 hcDAF-12 lit1-tk-luc reporter, luminescence; % of Δ7-dafachronic acid response. activation, % at 6.8 µM. 61% of 3,400 active;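 active = mean activation across triplicate tests above the threshold derived from the earlier primary screen, cut at about 5.5% in these data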
Large screens that a line does not name were inactive (follow-up assays come after a bar, where shown). Most compounds without a hit are left out; they make up all but 4.1% or so of the library.

CCN1Cc2nnn(Cc3ccccc3)c2-c2cc(N3CCCC3)ccc2S1(=O)=O	none (no result: DAX1 inh-1, PolyA inhibitor)
NS(=O)(=O)c1ccc(NC(=O)c2ccc3c(c2)OCO3)cc1	none
Cc1nc(SCC(=O)Nc2ccccc2Cl)c2c(C)c(C)sc2n1	none (no result: PolyA inhibitor)
Nc1ccccc1-n1nc2ccc3ccccc3c2n1	hgDAF-12 ag 19.7, ssDAF-12 act 3.1, hcDAF12 agonist 18.1, DAX1 inh-1 4.6, DAX1 inh-2 9.6 (no result: PolyA inhibitor) | DAX1 conf 14.9 | SF1 AF2mut Luc 8.5 | LXRb hcDAF ctr inactive | hcDAF12 ag 23.1
COc1ccc(NC(=O)C(=O)NCCC2CCCCN2S(=O)(=O)c2cccs2)cc1 (stereo not given)	none
CC1CC(C)(C)NC(=S)N1CCC(=O)N1CCc2ccccc21 (stereo not given)	none
Cc1nn(-c2ccccc2)c2sc(C(=O)NCC3CCCO3)cc12 (stereo not given)	none (no result: DAX1 inh-1, PolyA inhibitor)
COc1ccc2oc(=Nc3ccccc3)c(-c3nc4ccccc4[nH]3)cc2c1	hgDAF-12 ag 21.0, ssDAF-12 act 3.8, hcDAF12 agonist 22.4, DAX1 inh-2 5.0 | DAX1 conf 3.7 | SF1 AF2mut Luc inactive | LXRb hcDAF ctr inactive | hcDAF12 ag 8.0
Cn1ncc(Cl)c1C(=O)Nc1ccc2c(c1)CCC2	ssDAF-12 act 1.3, hcDAF12 agonist 6.8, DAX1 inh-2 5.8 | DAX1 conf 5.3 | SF1 AF2mut Luc inactive | LXRb hcDAF ctr inactive | hcDAF12 ag 5.7
O=C1C(C=Nc2ccccc2O)=C(O)c2ccccc21	hgDAF-12 ag 15.6, ssDAF-12 act 2.0, hcDAF12 agonist 20.1, DAX1 inh-2 5.9 | DAX1 conf 11.6 | SF1 AF2mut Luc 5.1 | LXRb hcDAF ctr inactive | hcDAF12 ag 18.9
O=S(=O)(NNc1ncc(C(F)(F)F)cc1Cl)c1ccc(F)cc1F	none (no result: PolyA inhibitor)
COCCNc1ncnc2c1cnn2-c1ccc(Cl)cc1	hgDAF-12 ag 11.6, hcDAF12 agonist 6.9, DAX1 inh-2 4.9 | DAX1 conf 11.0 | SF1 AF2mut Luc 6.4 | LXRb hcDAF ctr inactive | hcDAF12 ag inactive
Cc1ccc(SCc2cn3c(C)csc3n2)cc1	hgDAF-12 ag 11.9, hcDAF12 agonist 8.0, DAX1 inh-2 5.2 | DAX1 conf 17.1 | SF1 AF2mut Luc 7.0 | LXRb hcDAF ctr inactive | hcDAF12 ag 7.8
COC(=O)C1=C(C)N(Cc2cccc(C(F)(F)F)c2)C(=NCc2ccc(OC)cc2)NC1c1ccccc1 (stereo not given)	none (no result: DAX1 inh-1, PolyA inhibitor)
O=C(N/N=C/c1ccc(Cl)cc1)c1n[nH]c2c1CCCC2	none
CC(=O)Nc1nnc(COc2ccccc2)s1	none
N/C(=N\C(=S)Nc1ccc2c(c1)OCO2)c1ccccc1	hgDAF-12 ag 21, ssDAF-12 act 1.7, hcDAF12 agonist 6.8, DAX1 inh-2 21 (no result: DAX1 inh-1, PolyA inhibitor) | DAX1 conf 14 | SF1 AF2mut Luc 8.8 | LXRb hcDAF ctr inactive | hcDAF12 ag 10
COc1ccc(N=CC2=C(O)c3ccccc3C2=O)cc1	hgDAF-12 ag 10.8, ssDAF-12 act 1.1, hcDAF12 agonist 13.0, DAX1 inh-2 6.0 | DAX1 conf inactive | SF1 AF2mut Luc inactive | LXRb hcDAF ctr inactive | hcDAF12 ag 6.1
CCSc1ccccc1C(=O)Nc1nncs1	none
CC(=O)Nc1ccc(NC(=O)CSc2nnc(NC(=O)c3cccc(F)c3)s2)cc1	ssDAF-12 act 1.1, hcDAF12 agonist 11.6, DAX1 inh-2 7.5, PolyA inhibitor inconclusive | DAX1 conf 4.6 | SF1 AF2mut Luc 4.6 | LXRb hcDAF ctr inactive | hcDAF12 ag inactive
CCN(CC)C(=O)Cn1c2ccccc2c2nc3n(c(=O)c21)CCS3	none (no result: DAX1 inh-1, DAX1 inh-2, PolyA inhibitor)
CCS(=O)(=O)Nc1c(C(=O)OC)[nH]c2ccccc12	none
N/C(=N\OC(=O)/C=C/c1ccccc1Cl)c1ccccn1	hcDAF12 agonist 7.0, DAX1 inh-2 6.2 | DAX1 conf 17.7 | SF1 AF2mut Luc 6.1 | LXRb hcDAF ctr inactive | hcDAF12 ag 8.5
O=C(NCCSc1ccccc1)c1ccc(Br)cc1	hgDAF-12 ag 13.1, hcDAF12 agonist 7.4, DAX1 inh-2 4.7 | DAX1 conf 15.4 | SF1 AF2mut Luc 7.7 | LXRb hcDAF ctr inactive | hcDAF12 ag 5.9
CCC1CSC(=Nc2ccc(C)cc2)N1C(=O)CN1C(=O)NC2(CCCC2)C1=O (stereo not given)	hgDAF-12 ag 12.7, hcDAF12 agonist 8.4, DAX1 inh-2 10.4 | DAX1 conf 9.1 | SF1 AF2mut Luc inactive | LXRb hcDAF ctr inactive | hcDAF12 ag 6.3
COc1ccc2oc(C(=O)Nc3ccccn3)c(C)c2c1	hgDAF-12 ag 21, ssDAF-12 act 1.1, hcDAF12 agonist 18, DAX1 inh-2 13 | DAX1 conf 12 | SF1 AF2mut Luc 6.1 | LXRb hcDAF ctr inactive | hcDAF12 ag 18
Brc1csc(/C=N/Nc2nc3ccccc3s2)c1	hgDAF-12 ag 19.9, ssDAF-12 act 2.4, hcDAF12 agonist 12.8, DAX1 inh-2 5.9 | DAX1 conf 15.1 | SF1 AF2mut Luc 10.6 | LXRb hcDAF ctr inactive | hcDAF12 ag 9.1
N/C(=N\OC(=O)/C=C/c1ccc(Br)cc1)c1ccccn1	hgDAF-12 ag 12.3, ssDAF-12 act 2.2, hcDAF12 agonist 8.0, DAX1 inh-2 4.7 | DAX1 conf 9.3 | SF1 AF2mut Luc 7.0 | LXRb hcDAF ctr inactive | hcDAF12 ag 8.3
COCCCN1C(=O)C(CC(=O)NCCN2CCOCC2)CC(C(=O)N2CCCCCC2)=C1C (stereo not given)	none (no result: DAX1 inh-1, PolyA inhibitor)
Cc1cc(C(=O)NN=Cc2cccc(O)c2)n[nH]1	none (no result: DAX1 inh-1, PolyA inhibitor)
O=S1(=O)c2ccc(Br)cc2OC[C@H](c2ccccc2)N1Cc1ccccc1	none (no result: DAX1 inh-1, PolyA inhibitor)
Nc1ccccc1C=C1Cc2ccccc2C1=O	hgDAF-12 ag 21.6, ssDAF-12 act 3.2, hcDAF12 agonist 13.0, DAX1 inh-2 7.7 (no result: PolyA inhibitor) | DAX1 conf 17.0 | SF1 AF2mut Luc 7.4 | LXRb hcDAF ctr inactive | hcDAF12 ag 10.7
Clc1ccc(-c2nnc3n2N=C(c2ccc(-c4ccccc4)cc2)CS3)c(Cl)c1	none (no result: DAX1 inh-1, PolyA inhibitor)
O=C(/C=C/c1ccc(S(=O)(=O)N2CCOCC2)cc1)NCc1ccccc1Cl	none
COCC(=O)Nc1nnc(-c2ccc(C(C)(C)C)cc2)s1	hgDAF-12 ag 19.1, hcDAF12 agonist 10.3, DAX1 inh-2 4.8 | DAX1 conf 14.2 | SF1 AF2mut Luc 7.4 | LXRb hcDAF ctr inactive | hcDAF12 ag 6.2
